Laboratory results reported in PubChem BioAssay AID2289 (National Center for Advancing Translational Sciences (NCATS), 2010).
In all, about 340,000 compounds went through this assay and about 3,300 (0.97%) were called active. Inconclusive results (about 9%) are left out. Calls come from the whole dose curve; as a rule, active = well fitted inhibition curve with a large enough effect; inconclusive = small, poorly fitted or top-dose-only effect, or effect the other way; inactive = flat fitted curve, though single readings scatter. The list shows a part of the results.

Experiment: qHTS Assay for Modulators of miRNAs and/or Inhibitors of miR-21; note: nearly all actives have a fitted effect of over 55% in size
Conditions: HeLa miR-21-FLuc reporter, luciferase luminescence, 48 h; actives lower the signal
Method in brief: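 HeLa cells endogenously expressing miR-21, stably carrying CMV-driven firefly luciferase with a downstream miR-21 binding site, 2000 cells/well. Titrations up to approximately 40 uM, 48 hours; luciferase luminescence read.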
Potency is the fitted concentration of half-maximal effect.

Potency, active:
O=C(CCSc1ccccc1Cl)Nc1cccc([N+](=O)[O-])c1 11.7 µM
COC(=O)c1ccc(-c2ccc(F)cc2)nc1C 6.56 µM
Cn1c(C2=C(O)CN(Cc3ccccc3)C2=N)nc2ccccc21 14.7 µM
Cc1ccc(SCC(=O)N2CCc3ccccc32)cc1 14.7 µM
CC(C)(C)c1ccc(NC(=O)c2ccc(=O)[nH]n2)cc1 0.826 µM
C(=N\Nc1cc(N2CCCCC2)ncn1)/c1ccco1 2.93 µM
CCOc1ccc(OCCn2nnc3ccccc3c2=O)cc1 5.21 µM
CN(c1ccccc1)S(=O)(=O)c1nnc(NC(=O)c2cccs2)s1 0.117 µM
COCCCNC(=O)c1ccc(NC(=O)c2nsc3ccccc23)cc1 3.69 µM
O=C(N/N=C/C=C/c1ccccc1)c1ccccn1 5.85 µM
CCS(=O)(=O)N1Cc2ccccc2CC1C(=O)Nc1nc2ccc(F)cc2s1 (configuration not stated) 4.65 µM
Cc1cc(NC(=O)CCC2CCCCC2)no1 16.5 µM
COc1ccc(C(=O)OCCc2ccc(O)cc2)cc1 6.56 µM
NNc1ccc(Cl)c(C(=O)O)c1 6.56 µM
CNc1oc(-c2ccc(Cl)cc2)nc1C#N 3.29 µM
COc1ccc(C(=O)/C=C/Nc2cc(C)on2)cc1 2.93 µM
CCCc1ccc(-c2cc(NC(=O)CSc3n[nH]c(N)n3)n(-c3ccccc3)n2)cc1 18.5 µM
CC(C)c1nn2c(=O)cc(COC(=O)c3cccs3)nc2s1 8.26 µM
Fc1ccc(-n2c(-c3ccc4c(c3)OCO4)n[nH]c2=S)cc1Cl 16.5 µM
COc1ccc2cc3cc(C(=O)N4CCCCCC4)oc3nc2c1 0.414 µM
O=C(NCCCn1ccnc1)c1cc(-c2cccs2)on1 14.7 µM
O=C(NCc1ccccc1)c1cccc(COc2ccc3c(c2)CCC3)c1 0.585 µM
NS(=O)(=O)c1ccc(N/N=C/C=C/c2ccccc2[N+](=O)[O-])cc1 3.29 µM
CNc1oc(/C=C/c2cccc(OC)c2)nc1C#N 2.93 µM
O=C(Nc1ccc(N=Nc2ccccc2)cc1)c1ccccc1Cl 1.04 µM
N/C(=N\OC(=O)Cc1cccs1)c1ccc(Br)cc1 16.5 µM
CC(C)(C)SCCNC(=O)/C=C/c1ccccc1 11.7 µM
O=C(CNC(=O)c1ccc(F)cc1)c1ccc(Cl)cc1 3.69 µM
Clc1ccc(-c2nc(-c3cnccn3)no2)cc1 0.521 µM
CCC(=O)N1CCc2cc(CNS(=O)(=O)c3ccccc3F)ccc21 6.56 µM
Cc1ccc(OCC(=O)Nc2ccccc2[N+](=O)[O-])c(Br)c1 1.31 µM
CC(C)(C)C(=O)Nc1nnc(CCc2ccccc2)s1 2.93 µM
Cc1cccnc1Nc1nc(-c2ccc(O)c(O)c2)cs1 4.65 µM
CC(C)c1ccc(CNc2n[nH]c(-c3ccco3)n2)cc1 2.07 µM
CCCCOc1ccc(CSc2nncn2N)cc1 14.7 µM
Nc1ccc2c(c1)sc1ccccc12 6.56 µM
Cc1cccc(-c2noc(-c3cc(C(C)C)[nH]n3)n2)c1 0.464 µM
Cc1ccc(C(=O)O/N=C(\N)c2cccnc2)cc1[N+](=O)[O-] 7.36 µM
COc1cccc(/C=N/n2c(=O)[nH]c3ccccc32)c1OC 8.26 µM
CCOc1ccc(-c2cn3ccccc3n2)cc1[N+](=O)[O-] 2.93 µM
FC(F)(F)c1cccc(N/N=C/c2ccccc2)c1 6.56 µM
Cc1cc(N2CCOCC2)n2ncc(-c3ccc(Cl)cc3)c2n1 0.414 µM
Cc1cccnc1Nc1nc(-c2ccc(O)cc2)cs1 3.29 µM
CCn1c(C)nc2cc(C(=O)NNC(=S)Nc3ccccc3OC)ccc21 14.7 µM
COc1nc(-c2ccccc2)nnc1-c1ccccc1 1.17 µM
CCCCOC(=O)c1sc2nc(C)cc(C)c2c1N 5.85 µM
O=C(NCCCN1CCOCC1)c1cc(-c2ccccc2)on1 18.5 µM
O=C(NCCc1cccs1)c1ccc(Cl)c(Cl)c1 2.07 µM
Cc1c(N=Nc2ccc(N(C)C)cc2)c(=O)n(-c2ccccc2)n1C 5.21 µM
Cc1ccc(/C=N/NC(=S)NC2CCCCC2)o1 5.21 µM
Cn1c(=O)n(CCOc2ccccc2Cl)c2ccccc21 7.36 µM
CCn1cnc2sc(-c3ccccc3)cc2c1=O 1.47 µM
CCS(=O)(=O)N1Cc2ccccc2CC1C(=O)Nc1nccs1 (configuration not stated) 14.7 µM
Cc1ccc2cc(/C=N/Nc3ccc(C(=O)O)cc3)c(Cl)nc2c1 2.07 µM
CN(C(=O)c1cc(-c2ccc3c(c2)OCO3)on1)c1ccccc1 2.61 µM
CCOc1ccc(NC(=O)c2csc3c2CCCC3)cc1 2.07 µM
Cc1ccc2oc(-c3cccc(NC(=O)Cn4cnc5c(=O)n(C)c(=O)n(C)c54)c3)nc2c1 6.56 µM
Cc1nn(-c2cccc(C(F)(F)F)c2)c(Cl)c1/C=N/Nc1cccc(C(=O)O)c1 0.104 µM
O=c1cc(-c2ccccc2Cl)oc2cc(O)cc(O)c12 10.4 µM
Cc1cccc(CCNc2nc3ccc(C)cc3n3cnnc23)c1 16.5 µM
c1cn2c(Nc3ccc4c(c3)OCCO4)c(-c3ccc(N4CCOCC4)cc3)nc2cn1 6.56 µM
CCOC(=O)c1c(C)[nH]c(N=Nc2ccc(OC)cc2)c1C 2.93 µM
COc1ccc(/C(C)=N/Nc2ccccc2Cl)c(O)c1 8.26 µM
CCN(CC)CCn1c2ccccc2c2nc3ccc([N+](=O)[O-])cc3cc21 14.7 µM
CCS(=O)(=O)N1Cc2ccccc2CC1C(=O)Nc1nc(C)cs1 (configuration not stated) 10.4 µM
O=c1c2ccccc2nc(-c2ccccc2)n1Cc1ccccc1 14.7 µM
CCC(C(=O)N1CCN(c2cccc(C)c2C)CC1)n1nc(C)c2sc3ccccc3c2c1=O (configuration not stated) 8.26 µM
O=C(CCN1C(=O)S/C(=C\C=C\c2ccccc2)C1=O)Nc1ccc(O)cc1 9.27 µM
COc1ccc(-c2nc(-c3cccc(C)c3)no2)cc1OC 2.93 µM
CC(=O)c1c(C)nc(-c2ccc(Cl)cc2)nc1N 1.65 µM
Cc1ccccc1Nc1nc(N)nc(COC(=O)c2ccccc2)n1 13.1 µM
C/C(=N/NC(=O)c1ccoc1C)c1ccc(NC(=O)C2CCCC2)cc1 1.31 µM
COc1cc(/C=N/NC(=O)c2cccs2)ccc1O 10.4 µM
O=C(/C(C=Nc1ccc(F)cc1)=C(/O)c1ccco1)C(F)(F)F 4.14 µM
Cc1ccc(/C=N/NC(=O)c2cccs2)s1 7.36 µM
Cc1ccc(C(=O)Nc2cccnc2Cl)cc1Cl 3.69 µM
Nc1cc([N+](=O)[O-])cc2oc(-c3ccccc3)cc12 14.7 µM
O=C(NCC1CCCO1)c1cc(-c2ccccc2)on1 (configuration not stated) 7.36 µM
c1ccn(-c2ccc(-c3ccn[nH]3)cc2)c1 6.56 µM
O=C(COc1ccc2c(c1)OCO2)Nc1cccc(F)c1 8.26 µM
COc1ccc(-c2noc(-c3cccnc3)n2)cc1OC 6.56 µM
CCOC(=O)c1c(-c2ccccc2)cn2c(C)cc(C)nc12 5.85 µM
COc1ccc(-c2nc(-c3cccnc3)no2)cc1 0.826 µM
CCOc1ccccc1NC(=O)CN1C(=O)CC(c2ccc(C)c(C)c2)=Nc2ccccc21 8.26 µM
c1ccc(Nc2nc(-c3ccccc3)ns2)cc1 0.414 µM
CC(=O)N1N=C(c2ccc(C)cc2)CC1c1ccc2c(c1)OCO2 (configuration not stated) 7.36 µM
Cc1nc2ccc(NC(=O)c3ccccc3)cc2s1 5.85 µM
O=[N+]([O-])c1cccnc1NCCc1ccccc1 5.21 µM
COc1ccc(CNc2ncccc2[N+](=O)[O-])cc1 18.5 µM
O=C(Nc1cccnc1Cl)c1cc(-c2ccccc2O)on1 2.61 µM
CC(=O)COc1ccc2c3c(c(=O)oc2c1C)CCCCC3 3.29 µM
O=C(NC1CCCC1)c1cc(-c2ccccc2)on1 2.93 µM
CC(=O)Nc1nc(-c2ccc(Cl)cc2)ns1 1.85 µM
Cc1cccc(/C=N\Nc2cn[nH]c(=O)c2Cl)c1 18.5 µM
Cc1ccc(COc2ccc(C)nc2[N+](=O)[O-])cc1 0.927 µM
COC1=C/C(=C/c2c(O)c(C#N)c3ccccn23)C=CC1=O 11.7 µM
CCOC(=O)c1c(C)nc(-c2ccccc2)nc1N 4.65 µM
Cc1ccc(-c2nnc(CCC(=O)NCC3C4CC5CC(C4)CC3C5)o2)s1 (configuration not stated) 14.7 µM
COc1ccc(-c2noc(-c3ccco3)n2)cc1OC 1.65 µM
COc1cccc(-c2cc(C(=O)NC3CCCCC3)no2)c1 2.07 µM
O=[N+]([O-])c1ccc(Cc2nnc(-c3ccc(F)cc3)o2)cc1 0.826 µM
O=C(COc1ccc2c(c1)OCO2)Nc1ccc(Cl)cn1 2.07 µM
